Assay [1] relates to RAW-Dual. As to the kind of experiment: NF-kB SEAP reporter activity, fold change vs agonist alone; cytotoxicity flag (confluency mask): not cytotoxic; higher = enhanced NF-kB activity. The method in brief:
(§1)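 RAW-Dual macrophages (50,000 cells/well in DMEM, 384-well plates) received 50 nL of library stock by pin tool, then a PRR agonist 1 h later, and were kept at 37 °C, 5% CO2. After 20 hours, supernatant was read for IRF by QuantiLuc luminescence and for NF-κB by QuantiBlue absorbance at 620 nm. Reporter activity is fold change over agonist-alone wells. Cytotoxic wells had IncuCyte confluency below 70% of agonist controls in both mask sets.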

Assay [2] relates to RAW-Dual. Description: NF-kB SEAP reporter activity, fold change vs agonist alone; higher = enhanced NF-kB activity. Conditions: library stock concentration (final ~1000-fold dilution): 10 mM. An outline of the steps:
as §1

In assay [3] the test system is RAW-Dual. Description: NF-kB SEAP reporter activity, fold change vs agonist alone; cytotoxicity flag (confluency mask): cytotoxic (confluency <70% of control); higher = enhanced NF-kB activity. An outline of the steps:
as §1

Where [4] appears, read: agonist: ODN 1826 (TLR9) 0.5 ug/mL.
[5] abbreviates: agonist: Pam2CSK4 (TLR2/6) 0.1 ug/mL.
Where [6] appears, read: agonist: Pam3CSK4 (TLR2/1) 0.1 ug/mL.
Setting [7] is: cytotoxicity flag (confluency mask): not cytotoxic, agonist: Imiquimod (TLR7) […].
The mark [8] stands for this setting: cytotoxicity flag (confluency mask): not cytotoxic, agonist: MPLA (TLR4) […].

Molecules are shown by their SMILES. Whole data set: some 2,900 compounds, median “NF-kB SEAP reporter activity, fold change vs agonist alone” near 0.99, cut for the highest 2% near 2.6. The sample as a whole holds a higher share of the highest values than the screen did.

For `CCC1OC(=O)C(C)C(OC2CC(C)(OC)C(O)C(C)O2)C(C)C(OC2OC(C)CC(N(C)C)C2O)C(C)(OC)CC(C)C(=O)C(C)C(O)C1(C)O` (stereo not drawn) (library stock concentration (final ~1000-fold dilution): 10 mM), the “NF-kB SEAP reporter activity” value stood at 0.99 in the assay on RAW-Dual [1] (agonist: LPS (TLR4) 0.1 ug/mL), 0.929 in the assay with RAW-Dual [1] (setting [4]), 0.942 in the assay with RAW-Dual [1] (setting [5]) and 0.932 in the assay on RAW-Dual [1] (setting [6]).

Consider `CCC1OC(=O)C(C)C(OC2CC(C)(OC)C(O)C(C)O2)C(C)C(OC2OC(C)CC(N(C)C)C2O)C(C)(OC)CC(C)C(=O)C(C)C(O)C1(C)O` (stereo not drawn), for which the entries for the “NF-kB SEAP reporter activity” value with RAW-Dual [2] (setting [7]) and with RAW-Dual [2] (setting [8]) were 0.947 and 0.96, respectively.

`CC(=O)C1CCC2C3CC=C4CC(O)CCC4(C)C3CCC12C` (stereo not drawn): the “NF-kB SEAP reporter activity” value in the assay with RAW-Dual [2] (setting [7]) stood at 1.07; in the assay with RAW-Dual [2] (setting [8]) it was 1.3.

In the case of `CC(=O)C1CCC2C3CC=C4CC(O)CCC4(C)C3CCC12C` (stereo not drawn) (library stock concentration (final ~1000-fold dilution): 10 mM), the “NF-kB SEAP reporter activity” value with RAW-Dual [1] (agonist: LPS (TLR4) 0.1 ug/mL) stood at 1.1; with RAW-Dual [1] (setting [4]), 0.897; in the assay on RAW-Dual [1] (setting [5]), 0.904; with RAW-Dual [1] (setting [6]), 0.972.

`N#Cc1ccc(COCC2OC(n3c(NCc4ccc(Cl)c(Cl)c4)nc4c(N)ncnc43)C(O)C2O)cc1` (stereo not drawn) (library stock concentration (final ~1000-fold dilution): 10 mM): the “NF-kB SEAP reporter activity” value was 0.934 in the assay on RAW-Dual [1] (agonist: LPS (TLR4) 0.1 ug/mL), 1.01 with RAW-Dual [1] (setting [4]), 0.742 in the assay with RAW-Dual [1] (setting [5]) and 0.944 in the assay on RAW-Dual [1] (setting [6]).

On to `N#Cc1ccc(COCC2OC(n3c(NCc4ccc(Cl)c(Cl)c4)nc4c(N)ncnc43)C(O)C2O)cc1` (stereo not drawn), for which the figures for the “NF-kB SEAP reporter activity” value with RAW-Dual [2] (setting [7]) and with RAW-Dual [2] (setting [8]) were 0.762 and 0.966, respectively.

Turning to `Cc1ccc(NC(=O)Nc2cc(-c3ccccc3-c3nnn[nH]3)ccc2N(CC(C)C)CC(C)C)cc1`, the “NF-kB SEAP reporter activity” value amounted to 0.81 with RAW-Dual [2] (cytotoxicity flag (confluency mask): cytotoxic (confluency <70% of control), agonist: Imiquimod (TLR7) […]) and 1.25 with RAW-Dual [2] (cytotoxicity flag (confluency mask): cytotoxic (confluency <70% of control), agonist: MPLA (TLR4) […]).

`Cc1ccc(NC(=O)Nc2cc(-c3ccccc3-c3nnn[nH]3)ccc2N(CC(C)C)CC(C)C)cc1` (library stock concentration (final ~1000-fold dilution): 10 mM): the “NF-kB SEAP reporter activity” value is 1.16 in the assay on RAW-Dual [3] (agonist: LPS (TLR4) 0.1 ug/mL), 0.54 in the assay with RAW-Dual [3] (setting [4]), 0.207 in the assay on RAW-Dual [3] (setting [5]) and 0.333 with RAW-Dual [3] (setting [6]).

Regarding `COc1ccc(CC(N)C(=O)NC2C(CO)OC(n3cnc4c(N(C)C)ncnc43)C2O)cc1.Cl.Cl` (stereo not drawn), the “NF-kB SEAP reporter activity” value was 0.438 in the assay on RAW-Dual [2] (setting [7]) and 1.12 in the assay on RAW-Dual [2] (setting [8]).

Turning to `COc1ccc(CC(N)C(=O)NC2C(CO)OC(n3cnc4c(N(C)C)ncnc43)C2O)cc1.Cl.Cl` (stereo not drawn) (library stock concentration (final ~1000-fold dilution): 10 mM), the “NF-kB SEAP reporter activity” value is 0.584 with RAW-Dual [1] (agonist: LPS (TLR4) 0.1 ug/mL), 0.469 in the assay with RAW-Dual [1] (setting [4]), 0.13 in the assay with RAW-Dual [1] (setting [5]) and 0.256 in the assay on RAW-Dual [1] (setting [6]).

Consider `NC(=O)c1cnc2[nH]ccc2c1NC1C2CC3CC1CC(O)(C3)C2` (stereo not drawn), for which the “NF-kB SEAP reporter activity” value with RAW-Dual [2] (setting [7]) is 0.334; in the assay on RAW-Dual [2] (setting [8]) it was 0.347.

In the case of `NC(=O)c1cnc2[nH]ccc2c1NC1C2CC3CC1CC(O)(C3)C2` (stereo not drawn) (library stock concentration (final ~1000-fold dilution): 10 mM), the “NF-kB SEAP reporter activity” value amounted to 0.305 in the assay on RAW-Dual [1] (agonist: LPS (TLR4) 0.1 ug/mL), 0.398 in the assay with RAW-Dual [1] (setting [4]), 0.242 in the assay on RAW-Dual [1] (setting [5]) and 0.31 with RAW-Dual [1] (setting [6]).

Regarding `CC(NC(=O)CCc1nc2ccccc2c(=O)[nH]1)c1ccccc1` (stereo not drawn), the “NF-kB SEAP reporter activity” value in the assay with RAW-Dual [2] (setting [7]) and in the assay on RAW-Dual [2] (setting [8]) was 1.03 each time.

Turning to `CC(C(=O)Nc1cccc(N=Cc2c(O)ccc3ccccc23)c1)c1ccccc1` (stereo not drawn) (library stock concentration (final ~1000-fold dilution): 10 mM), the “NF-kB SEAP reporter activity” value is 6.64 with RAW-Dual [1] (agonist: LPS (TLR4) 0.1 ug/mL), 2.52 in the assay with RAW-Dual [1] (setting [4]), 1.5 in the assay with RAW-Dual [1] (setting [5]) and 1.74 in the assay with RAW-Dual [1] (setting [6]).

As for `CC(NC(=O)CCc1nc2ccccc2c(=O)[nH]1)c1ccccc1` (stereo not drawn) (library stock concentration (final ~1000-fold dilution): 10 mM), the “NF-kB SEAP reporter activity” value with RAW-Dual [1] (agonist: LPS (TLR4) 0.1 ug/mL) turned out to be 0.987; in the assay with RAW-Dual [1] (setting [4]), 1.32; in the assay with RAW-Dual [1] (setting [5]) it was 0.95; in the assay with RAW-Dual [1] (setting [6]), 1.25.

For `CC(NC(=O)c1ccccc1N=Cc1c(O)ccc2ccccc12)c1ccccc1` (stereo not drawn), the “NF-kB SEAP reporter activity” value came out at 1.56 in the assay on RAW-Dual [2] (setting [7]) and 2.25 in the assay with RAW-Dual [2] (setting [8]).

Take `CC(C(=O)Nc1cccc(N=Cc2c(O)ccc3ccccc23)c1)c1ccccc1` (stereo not drawn): the “NF-kB SEAP reporter activity” value in the assay with RAW-Dual [2] (setting [7]) stood at 1.67; in the assay with RAW-Dual [2] (setting [8]) it was 2.34.

On to `CC(NC(=O)c1ccccc1N=Cc1c(O)ccc2ccccc12)c1ccccc1` (stereo not drawn) (library stock concentration (final ~1000-fold dilution): 10 mM), for which the “NF-kB SEAP reporter activity” value in the assay on RAW-Dual [1] (agonist: LPS (TLR4) 0.1 ug/mL) is 5.11; in the assay on RAW-Dual [1] (setting [4]), 1.72; with RAW-Dual [1] (setting [5]), 0.843; with RAW-Dual [1] (setting [6]) it was 1.53.

Consider `CC(NC(=Nc1cccc2ncccc12)NC#N)c1ccccc1` (stereo not drawn), for which the “NF-kB SEAP reporter activity” value in the assay with RAW-Dual [2] (setting [7]) stood at 0.897; with RAW-Dual [2] (setting [8]), 1.12.

On to `CC(NC(=Nc1cccc2ncccc12)NC#N)c1ccccc1` (stereo not drawn) (library stock concentration (final ~1000-fold dilution): 10 mM), for which the “NF-kB SEAP reporter activity” value was determined as 1.34 in the assay with RAW-Dual [1] (agonist: LPS (TLR4) 0.1 ug/mL), 1.07 with RAW-Dual [1] (setting [4]), 1.13 in the assay on RAW-Dual [1] (setting [5]) and 1.29 in the assay with RAW-Dual [1] (setting [6]).

For the compound `CCN1CCN(Cc2ccc(-c3cc4c(NC(C)c5ccccc5)ncnc4[nH]3)cc2)CC1` (stereo not drawn) (library stock concentration (final ~1000-fold dilution): 10 mM), the “NF-kB SEAP reporter activity” value with RAW-Dual [1] (agonist: LPS (TLR4) 0.1 ug/mL) was determined as 0.832; with RAW-Dual [1] (setting [4]), 0.215; in the assay on RAW-Dual [1] (setting [5]) it was 1.02; in the assay with RAW-Dual [1] (setting [6]) it was 1.01.

Consider `CCN1CCN(Cc2ccc(-c3cc4c(NC(C)c5ccccc5)ncnc4[nH]3)cc2)CC1` (stereo not drawn), for which the “NF-kB SEAP reporter activity” value is 1.59 in the assay on RAW-Dual [2] (setting [7]) and 0.93 with RAW-Dual [2] (setting [8]).

`CN1CCC(c2c(O)cc(O)c3c(=O)cc(-c4ccccc4Cl)oc23)C(O)C1.Cl` (stereo not drawn) (library stock concentration (final ~1000-fold dilution): 10 mM): the “NF-kB SEAP reporter activity” value with RAW-Dual [1] (agonist: LPS (TLR4) 0.1 ug/mL) came out at 0.188; in the assay on RAW-Dual [1] (setting [4]), 0.968; in the assay on RAW-Dual [1] (setting [5]), 0.469; with RAW-Dual [1] (setting [6]), 1.44.

Take `CN1CCC(c2c(O)cc(O)c3c(=O)cc(-c4ccccc4Cl)oc23)C(O)C1.Cl` (stereo not drawn): the figures for the “NF-kB SEAP reporter activity” value in the assay on RAW-Dual [2] (setting [7]) and in the assay on RAW-Dual [2] (setting [8]) were 1.64 and 1.49, respectively.

Consider `CC1(N)CCN(c2cnc(-c3cccc(Cl)c3Cl)c(N)n2)CC1.Cl` (library stock concentration (final ~1000-fold dilution): 10 mM), for which the “NF-kB SEAP reporter activity” value in the assay on RAW-Dual [1] (agonist: LPS (TLR4) 0.1 ug/mL) is 1.2; in the assay with RAW-Dual [1] (setting [4]), 0.647; in the assay on RAW-Dual [1] (setting [5]) it was 0.778; in the assay on RAW-Dual [1] (setting [6]), 0.701.

As for `CC1(N)CCN(c2cnc(-c3cccc(Cl)c3Cl)c(N)n2)CC1.Cl`, the “NF-kB SEAP reporter activity” value worked out at 1.11 with RAW-Dual [2] (setting [7]) and 1.18 in the assay with RAW-Dual [2] (setting [8]).

The record behind these values is the supplement of paper PMC10037445.
